Records with an inconclusive call do not appear. Activity calls are given as the source filed them. Unless noted, the call rests on the fitted dose curve; in most records, active means well fitted curve in the direction sought with a large enough effect; inconclusive means small, poorly fitted or top-dose-only effect, or another doubt; inactive means no such curve, though single readings can be large; an effect the other way counts as inactive or inconclusive.
Tests used:
[1] = qHTS for differential inhibitors of proliferation of Plasmodium falciparum line Dd2 (AID 1882); conditions: Potency: Plasmodium falciparum Dd2 proliferation inhibition;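 further: series mostly up to about 29 µM; compound exposure of 72 h on infected erythrocytes; nearly all actives have a fitted effect of over 65% in size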
Outline: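 SYBR Green I DNA fluorescence read-out, ex 485/em 535 nm. Signals were normalized to 0.29 uM artemisinin and DMSO wells, then corrected using vehicle-only plates flanking each stack. Parasite growth ran 72 h in erythrocytes before lysis.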

[2] = qHTS for differential inhibitors of proliferation of Plasmodium falciparum line W2 (AID 1883); conditions: Potency: Plasmodium falciparum W2 proliferation inhibition;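 further: parasites grown with compound for 72 h before lysis and staining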
[3] = qHTS for differential inhibitors of proliferation of Plasmodium falciparum line HB3 (AID 1886); conditions: Potency: Plasmodium falciparum HB3 proliferation inhibition;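 further: parasites grown with compound for 72 h before SYBR Green readout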
[4] = qHTS Assay for Modulators of Human Peripheral Myelin Protein 22 (PMP22) Expression/Activity (AID 1967; active means well fitted curve in the direction sought with a large enough effect in the signal ratio; the % refers to the signal ratio)
Outline: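 MSC80 mouse Schwann cells stably carrying Pmp22 promoter–green click beetle luciferase plus EF-alpha–red luciferase control were dosed for 24h at 37 °C. Dual-colour luminescence was filter-overlap corrected; %Activity came from green/red ratio versus untreated cells.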

[5] = target: Ferritin light chain (Equus caballus) (UniProt P02791); experiment: qHTS Validation Assay for Identification of Novel General Anesthetics (AID 2323); further: series mostly up to about 77 µM
Outline: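 Competitive displacement of profluorescent 1-aminoanthracene (1-AMA, 50% saturated solution in PBS) from 10 uM horse-spleen apoferritin. Compounds incubated 10 min at room temperature; fluorescence read at 380 nm excitation/535 nm emission, normalized to free 1-AMA and complex, fitted with four-parameter Hill equation.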

[6] = target: ATP-dependent DNA helicase Q1 (Homo sapiens) (UniProt P46063); experiment: qHTS Validation Assay for Inhibitors of RecQ-Like Dna Helicase 1 (RECQ1) (AID 2353)
Outline: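 50 nM RECQ1T1 preincubated 15 min with compound in Tris pH 8.0 buffer with MgCl2, DTT, Tween-20 and 2.5 ug/ml poly(dI-dC); started with 200 nM TAMRA/BHQ-2 forked duplex and 2 mM ATP. Unwinding read as fluorescence (525/598 nm), two reads 2 h apart.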

[7] = Cytometric Cell-Based qHTS for Inhibitors of the mTORC1 Signaling Pathway in MEF (Tsc2-/-, p53-/-) Cells (AID 2660);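 further: percent of cells above a phospho-rpS6 to PI ratio cutoff in each well; series mostly up to about 38 µM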
Outline: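 Percent of cells positive for normalized phospho-S6 staining is reported, with the cutoff set from rapamycin (7.5 nM) versus DMSO wells. Tsc2-/-, p53-/- MEFs received compound for 24 hrs.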

[8] = High Content Imaging Cell-Based qHTS for Inhibitors of the mTORC1 Signaling Pathway in MEF (Tsc2-/-, p53-/-) Cells (AID 2666);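 further: percent of cells scored positive for phospho-rpS6 Ser235/236 immunostaining by imaging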
Outline: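 Read-out: % positive cells per well, with thresholds from highest- and lowest-signal wells, based on phospho-rpS6 (Ser235/236) intensity normalized to Hoechst nuclear stain. Cells: Tsc2-/-, p53-/- MEFs carrying empty vector; compound 24 hrs, 37 degree Celsius.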

[9] = High Content Imaging Cell-Based qHTS for Inhibitors of the mTORC1 Signaling Pathway in MEF Cells (AID 2667);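 further: Tsc2-/- p53-/- MEFs stably re-expressing wild-type Tsc2 exposed 24 h; series mostly up to about 38 µM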
Outline: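 MEF (Tsc2-/-, p53-/-, WT Tsc2 re-expressed); cpd 24 h, 37 °C; PFA fix; Alexa-488 anti-p-rpS6 Ser235/236, PI, Hoechst; IN Cell imaging; Hoechst/Alexa-488 intensity ratio; % active cells, thresholds set from rapamycin and DMSO wells.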

[10] = Validation screen for small molecules that induce DNA re-replication in MCF 10A normal breast cells (AID 463097); further: nearly all actives have a fitted effect of over 60% in size
Outline: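 Readout: Hoechst nuclear fluorescence intensity, 405 ex / 500-530 em, by scanning plate imager; re-replication scored as increase in nuclei with elevated DNA content. Cells exposed to compound 48 hr, 37 C, 5% CO2 beforehand.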

[11] = target: Ubiquitin carboxyl-terminal hydrolase 2 (Homo sapiens) (UniProt O75604); experiment: qHTS Validation Assay for Inhibitors of Ubiquitin-specific Protease USP2a Using CHOP2 as the Reporter (AID 463106)
Outline: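 USP2 core (10nM final) was preincubated with compound for 30min at RT in 20mM Tris-HCl pH 8.0, 2mM CaCl2, 2mM beta-mercaptoethanol, 0.05% CHAPS. Ub-CHOP2 and reporter substrate (25nM each) were added, and fluorescence (Ex 485/Em 531nm) was read after 60min.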

[12] = target: DNA polymerase III PolC-type (Bacillus subtilis (strain 168)) (UniProt P13267); experiment: qHTS Validation Assay for the Inhibitors of DNA Replication in Gram-Positive Bacteria (AID 485295);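 further: PicoGreen fluorescence of double-stranded DNA made on primed circular M13 template; series mostly up to about 57 µM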
Outline: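 Reconstituted B. subtilis holoenzyme (Pol III, beta clamp, SSB, primase) was preincubated with compound at room temperature, then given single-stranded circular M13Gori plus dNTPs and NTPs. EDTA-containing PicoGreen stopped the reaction, and dsDNA product was read by fluorescence.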

[13] = target: Tumor susceptibility gene 101 protein (Homo sapiens) (UniProt Q99816); experiment: qHTS Validation Assay for Iinhibitors of HIV-1 Budding by Blocking the Interaction of PTAP/TSG101 (AID 485342; calls by dose curve)
Outline: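 Tsg101 binding domain (10 uM final) in pH 7.5 HEPES/NaCl/Tween 20/EDTA/TCEP buffer was mixed with pin-transferred compounds, then FITC-labeled PTAP peptide (50 nM final) was added; after 20 min at r.t., fluorescence polarization was read.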

[14] = qHTS Validation Assay to Find Inhibitors of Chronic Active B-Cell Receptor Signaling (AID 485345; active means well fitted curve in the direction sought with a large enough effect in the main read-out, with a control signal flat, not every such curve was filed as active)
Outline: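 TMD8 ABC-DLBCL cells with dox-inducible green luciferase–IκBα fusion and red native luciferase; compounds 46 uM–3 nM, 4 h at 37C with doxycycline in 0.5% FBS IMDM. Green/red ratio normalized to basal and 10 uM MG-132.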

[15] = target: Beta-2 adrenergic receptor (Homo sapiens) (UniProt P07550); experiment: qHTS validation assay of beta-arrestin-biased ligands of beta2-adrenergic receptor (AID 485366)
Outline: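 Luminescence from a tTA-responsive luciferase, induced when recombinant beta-arrestin is recruited to recombinant beta2-AR, served as the agonism signal. Cells were exposed to compound for 18 hr at 37 degrees C; titrations spanned up to 46 microM.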

[16] = Cytometry Cell-Based qHTS for Inhibitors of the mTORC1 Signaling Pathway in MEF cells (AID 2668);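 further: Tsc2-/- p53-/- mouse embryonic fibroblasts stably re-expressing wild-type Tsc2; percent cells positive for phospho-rpS6 Ser235/236 relative to propidium iodide stain; series mostly up to about 38 µM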
Outline: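 WT MEFs (Tsc2-/-, p53-/- stably re-expressing WT Tsc2) in DMEM + 10% FBS received compounds 24 hrs after plating, for 24 hrs at 37 degree Celsius. Fixed cells stained with Alexa-488 anti-phospho-rpS6 Ser235/236 and propidium iodide; laser-scanning cytometry read-out.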

[17] = target: RecQ-like DNA helicase BLM (Homo sapiens) (UniProt P54132); experiment: qHTS Validation Assay for Inhibitors of Bloom's syndrome helicase (BLM) (AID 2364)
Outline: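 BLM 50 nM in 25 mM Tris-HCl pH 8.0, 5 mM NaCl, 2 mM MgCl2, 1 mM DTT, 0.01% Tween-20, 2.5 ug/ml poly(dI-dC); 15 min cpd preinc, RT. Start: 200 nM forked DNA + 2 mM ATP (final). TAMRA read, 2 reads 2 h apart.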

Measured: Potency

Chain of Ferritin light chain (Equus caballus) (P02791 2-175 limits assumed): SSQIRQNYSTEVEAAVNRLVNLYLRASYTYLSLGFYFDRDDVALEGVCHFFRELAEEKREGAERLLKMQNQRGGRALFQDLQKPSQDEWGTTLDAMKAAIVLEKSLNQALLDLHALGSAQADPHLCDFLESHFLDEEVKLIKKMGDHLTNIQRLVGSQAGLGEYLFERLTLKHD
Chain of Tumor susceptibility gene 101 protein (Homo sapiens) (Q99816 whole entry, looked up, the tested form may be a part): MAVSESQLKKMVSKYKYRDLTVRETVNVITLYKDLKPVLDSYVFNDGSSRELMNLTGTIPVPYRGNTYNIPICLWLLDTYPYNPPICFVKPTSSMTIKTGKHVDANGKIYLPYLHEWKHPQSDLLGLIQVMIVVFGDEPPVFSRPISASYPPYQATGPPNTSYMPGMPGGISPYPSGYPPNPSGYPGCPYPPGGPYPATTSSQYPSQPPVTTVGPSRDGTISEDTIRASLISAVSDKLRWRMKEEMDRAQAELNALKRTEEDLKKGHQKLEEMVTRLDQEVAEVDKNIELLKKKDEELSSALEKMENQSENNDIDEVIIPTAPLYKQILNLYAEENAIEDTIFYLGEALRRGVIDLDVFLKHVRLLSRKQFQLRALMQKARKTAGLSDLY
Chain of DNA polymerase III PolC-type (Bacillus subtilis (strain 168)) (P13267 whole entry, looked up): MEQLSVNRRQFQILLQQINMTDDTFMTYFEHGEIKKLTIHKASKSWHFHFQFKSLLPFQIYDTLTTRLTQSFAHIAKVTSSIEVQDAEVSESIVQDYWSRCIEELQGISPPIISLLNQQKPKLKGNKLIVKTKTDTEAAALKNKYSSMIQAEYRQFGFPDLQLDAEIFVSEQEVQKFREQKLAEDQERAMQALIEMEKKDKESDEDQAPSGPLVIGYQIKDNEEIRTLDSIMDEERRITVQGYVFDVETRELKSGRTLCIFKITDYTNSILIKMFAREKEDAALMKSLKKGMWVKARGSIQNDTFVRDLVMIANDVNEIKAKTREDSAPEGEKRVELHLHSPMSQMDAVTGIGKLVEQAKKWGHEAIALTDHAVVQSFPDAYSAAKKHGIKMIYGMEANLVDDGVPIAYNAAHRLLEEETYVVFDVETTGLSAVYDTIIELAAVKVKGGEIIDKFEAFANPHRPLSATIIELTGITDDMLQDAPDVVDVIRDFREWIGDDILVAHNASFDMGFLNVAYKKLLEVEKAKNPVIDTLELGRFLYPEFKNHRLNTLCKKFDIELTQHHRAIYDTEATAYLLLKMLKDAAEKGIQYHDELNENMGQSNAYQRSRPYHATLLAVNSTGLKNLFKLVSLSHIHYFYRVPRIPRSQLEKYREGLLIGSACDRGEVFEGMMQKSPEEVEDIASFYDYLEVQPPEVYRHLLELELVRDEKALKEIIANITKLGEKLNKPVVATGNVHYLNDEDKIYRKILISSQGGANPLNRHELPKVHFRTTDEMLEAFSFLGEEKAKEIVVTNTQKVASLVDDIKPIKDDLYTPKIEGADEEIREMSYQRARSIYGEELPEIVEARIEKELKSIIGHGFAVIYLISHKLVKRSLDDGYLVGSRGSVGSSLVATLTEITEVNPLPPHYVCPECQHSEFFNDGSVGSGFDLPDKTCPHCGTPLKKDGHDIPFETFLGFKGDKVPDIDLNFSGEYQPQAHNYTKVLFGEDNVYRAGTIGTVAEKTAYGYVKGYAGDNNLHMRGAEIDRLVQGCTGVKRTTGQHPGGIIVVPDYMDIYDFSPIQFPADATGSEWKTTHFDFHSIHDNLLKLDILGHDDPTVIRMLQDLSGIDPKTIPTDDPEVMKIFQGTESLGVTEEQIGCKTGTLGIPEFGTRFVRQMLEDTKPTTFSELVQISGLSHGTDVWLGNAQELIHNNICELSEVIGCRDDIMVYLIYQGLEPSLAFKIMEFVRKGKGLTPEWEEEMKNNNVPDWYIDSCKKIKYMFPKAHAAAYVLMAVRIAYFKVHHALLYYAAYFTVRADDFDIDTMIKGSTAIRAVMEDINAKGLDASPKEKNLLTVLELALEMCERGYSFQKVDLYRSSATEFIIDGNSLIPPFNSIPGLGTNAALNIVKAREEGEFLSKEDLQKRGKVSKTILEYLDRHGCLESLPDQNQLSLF
Chain of Beta-2 adrenergic receptor (Homo sapiens) (P07550 whole entry, looked up): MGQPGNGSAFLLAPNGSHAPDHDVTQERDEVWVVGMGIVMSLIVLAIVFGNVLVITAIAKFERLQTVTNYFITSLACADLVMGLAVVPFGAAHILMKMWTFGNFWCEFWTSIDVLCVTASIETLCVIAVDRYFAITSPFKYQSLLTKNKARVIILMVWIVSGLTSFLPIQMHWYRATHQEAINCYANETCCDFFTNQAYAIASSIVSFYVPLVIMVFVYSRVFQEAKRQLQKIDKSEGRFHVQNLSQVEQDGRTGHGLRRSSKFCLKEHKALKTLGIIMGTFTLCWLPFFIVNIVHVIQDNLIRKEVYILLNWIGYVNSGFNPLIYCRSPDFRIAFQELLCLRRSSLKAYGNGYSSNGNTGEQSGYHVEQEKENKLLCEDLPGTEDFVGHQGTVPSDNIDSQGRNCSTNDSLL
Chain of Ubiquitin carboxyl-terminal hydrolase 2 (Homo sapiens) (O75604 whole entry, looked up): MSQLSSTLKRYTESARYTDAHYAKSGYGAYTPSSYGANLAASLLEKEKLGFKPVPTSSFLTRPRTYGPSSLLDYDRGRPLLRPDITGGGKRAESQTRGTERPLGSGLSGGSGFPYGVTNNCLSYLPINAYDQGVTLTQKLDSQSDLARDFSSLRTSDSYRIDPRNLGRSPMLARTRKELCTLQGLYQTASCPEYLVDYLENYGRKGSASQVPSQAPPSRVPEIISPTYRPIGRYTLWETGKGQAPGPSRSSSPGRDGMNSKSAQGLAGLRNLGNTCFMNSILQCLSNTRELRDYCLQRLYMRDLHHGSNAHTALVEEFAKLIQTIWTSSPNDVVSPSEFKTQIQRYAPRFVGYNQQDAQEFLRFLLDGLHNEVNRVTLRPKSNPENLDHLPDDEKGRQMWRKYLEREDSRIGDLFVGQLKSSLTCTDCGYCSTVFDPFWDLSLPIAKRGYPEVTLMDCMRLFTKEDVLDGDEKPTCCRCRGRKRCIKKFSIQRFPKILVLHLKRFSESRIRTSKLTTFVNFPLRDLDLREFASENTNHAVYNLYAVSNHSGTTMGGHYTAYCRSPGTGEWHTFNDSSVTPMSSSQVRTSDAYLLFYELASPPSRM
Chain of ATP-dependent DNA helicase Q1 (Homo sapiens) (P46063 whole entry, looked up): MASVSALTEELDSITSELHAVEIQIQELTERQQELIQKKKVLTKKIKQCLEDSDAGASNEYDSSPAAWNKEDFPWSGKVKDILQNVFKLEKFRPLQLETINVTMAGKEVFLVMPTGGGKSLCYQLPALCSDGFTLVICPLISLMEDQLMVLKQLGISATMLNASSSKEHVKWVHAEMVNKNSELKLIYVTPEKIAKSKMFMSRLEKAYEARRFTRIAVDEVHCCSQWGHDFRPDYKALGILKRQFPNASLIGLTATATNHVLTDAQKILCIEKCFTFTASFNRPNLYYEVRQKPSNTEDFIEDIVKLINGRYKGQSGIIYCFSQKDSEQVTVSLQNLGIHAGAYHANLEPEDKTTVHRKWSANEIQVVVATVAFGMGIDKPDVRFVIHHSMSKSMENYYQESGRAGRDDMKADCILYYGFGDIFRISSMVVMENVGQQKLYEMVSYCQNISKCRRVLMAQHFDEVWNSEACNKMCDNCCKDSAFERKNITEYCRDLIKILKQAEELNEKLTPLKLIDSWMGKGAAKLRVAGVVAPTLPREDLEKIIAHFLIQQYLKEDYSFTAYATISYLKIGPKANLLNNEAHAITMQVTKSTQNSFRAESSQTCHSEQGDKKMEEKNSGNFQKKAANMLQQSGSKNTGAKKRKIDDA

COc1cc(C(O)CO)ccc1O (stereo not drawn)
not listed: [16] | [17]
inactive: all other assays above

N[C@@H](CCCC(=O)O)C(=O)O
not listed: [5] | [17]
inactive: all other assays above

NC/C=C\C(=O)O
not listed: [6] | [9] | [17]
inactive: all other assays above

CNc1ncnc2c1ncn2[C@H]1C[C@H](OP(=O)(O)O)[C@@H](COP(=O)(O)O)O1
not listed: [6] | [14] | [17]
inactive: all other assays above

O=C(O)c1cccnc1C(=O)O
not listed: [17]
inactive: all other assays above

CN[C@H](CC(=O)O)C(=O)O
not listed: [15] | [17]
inactive: all other assays above

Oc1ccc(Cn2cc[nH]c2=S)cc1
not listed: [7] | [17]
inactive: all other assays above

NCCC1CCCC(CCN)N1 (stereo not drawn)
not listed: [14] | [16]
inactive: all other assays above

O=C(O)c1cc(=O)cc(C(=O)O)[nH]1
not listed: [17]
inactive: all other assays above

COc1cc(C(O)C(=O)O)ccc1O (stereo not drawn)
not listed: [17]
inactive: all other assays above

Cc1ccc([N+](=O)[O-])cc1S(=O)(=O)N(C)C
not listed: [5] | [14] | [15] | [17]
inactive: all other assays above

Cc1nc(N=Nc2ccc(S(=O)(=O)O)cc2S(=O)(=O)O)c(COP(=O)(O)O)c(C=O)c1O
inactive: all assays above

NCCS(=O)O
not listed: [14] | [17]
inactive: all other assays above

Cn1ccnc1
not listed: [17]
inactive: all other assays above

O=C(O)/C=C/c1cnc[nH]1
not listed: [9] | [15] | [17]
inactive: all other assays above

CC(C)Cn1c(=O)n(C)c(=O)c2[nH]cnc21
not listed: [14] | [17]
inactive: all other assays above

NC1CONC1=O (stereo not drawn)
not listed: [17]
inactive: all other assays above

N=C(N)c1ccccc1
not listed: [17]
inactive: all other assays above

Reference: PubChem BioAssay (NCATS)
